The source made the active and inactive calls. Cut-off read from the data, not from the text of the source, unless noted: active = inhibition above about 80%; inactive = the rest.
Tests used:
[1] = CRL2098 osteosarcoma cell growth inhibition, synergistic combos for chromothripsis tumors, BGB or cisplatin IC20 combos (AID 1671454); settings: CRL2098 osteosarcoma cells, drug combinations, stronger effect = higher value;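 note: cells exposed for 96 h before readout; 0% = vehicle DMSO and 100% = killing by high DMSO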
[2] = HD-MB03 medulloblastoma cell growth inhibition, synergistic combos for chromothripsis tumors, BGB or cisplatin IC20 combos (AID 1671455; in the data active = inhibition above about 83%;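 note: 0% = vehicle DMSO and 100% = high DMSO as cytotoxic control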); settings: HD-MB03 medulloblastoma cells, stronger effect = higher value
[3] = UWB1.289 ovarian carcinoma cell growth inhibition, synergistic combos for chromothripsis tumors, BGB or cisplatin combos (AID 1671456); settings: UWB1.289 ovarian carcinoma cells, stronger effect = higher value;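 note: cells exposed to compound for four days; 0% = vehicle DMSO and 100% = killing by high DMSO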
[4] = LFS_MB_2R medulloblastoma cell growth inhibition, synergistic combos for chromothripsis tumors, cisplatin combos (AID 1671457); settings: LFS_MB_2R medulloblastoma cells, stronger effect = higher value;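 note: cells exposed to compound for four days before readout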
[5] = MDA-MB-436 breast carcinoma cell growth inhibition, synergistic combos for chromothripsis tumors, BGB or cisplatin combos (AID 1671458; call rule not given here;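 note: cells exposed for 96 hours; 0% = vehicle DMSO and 100% = killing by high DMSO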); settings: MDA-MB-436 breast carcinoma growth inhibition, drug combinations, stronger effect = higher value
[6] = UWB1.289_BRCA1 ovarian cancer growth, cell-based, BGB or cisplatin combinations (AID 1671459); settings: UWB1.289 BRCA1 ovarian carcinoma, drug combinations, stronger effect = higher value
[7] = human astrocyte viability loss, single and combined drugs, cytotoxicity control for chromothriptic childhood tumor combination screen, cell-based, BGB or cisplatin IC20 combos (AID 1671460); settings: Human astrocytes, drug combinations, stronger effect = higher value;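 note: cells exposed to compounds for 96 hours before viability readout; 0% = vehicle and 100% = killing control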
[8] = growth inhibition of BT084 medulloblastoma cells, cell-based, ICGC_MB145, cisplatin and BGB IC40 combos (AID 1671461); settings: drug combinations, stronger effect = higher value;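 note: cells exposed to drugs for 96 hours; 0% = vehicle DMSO and 100% = high DMSO full killing control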
[9] = growth inhibition of RCMB18 medulloblastoma cells, cell-based, cisplatin and BGB IC40 combos (AID 1671462); settings: stronger effect = higher value;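 note: cells exposed to compound for four days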
[10] = growth inhibition of CRL1545 osteosarcoma cells, cell-based, cisplatin and BGB IC20 combos (AID 1671464); settings: stronger effect = higher value;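 note: cells exposed to compound for 96 hours before readout; 0% = vehicle DMSO and 100% = high DMSO killing control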
[11] = LFS_MB_P medulloblastoma growth inhibition, cell-based, chromothripsis tumors, cisplatin or BGB combos (AID 1671449); settings: LFS_MB_P medulloblastoma cells;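 note: cells exposed for 96 hours; 0% = vehicle DMSO and 100% = killing by high DMSO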
[12] = HDN33 neuroblastoma growth inhibition, cell-based, chromothripsis tumors, cisplatin or BGB combos (AID 1671450); settings: HDN33 neuroblastoma cells, stronger effect = higher value;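 note: cells exposed to compound for four days; 0% = vehicle DMSO and 100% = cell killing by high DMSO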
[13] = ICB984 medulloblastoma cell growth inhibition, synergistic combos for chromothripsis tumors, cisplatin or BGB combos (AID 1671451; call rule not given here;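 note: cells exposed for 96 hours before readout; 0% = vehicle DMSO and 100% = killing by high DMSO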); settings: ICB984 medulloblastoma cells, drug combinations, stronger effect = higher value
[14] = LFS_MB_1R medulloblastoma cell growth inhibition, synergistic combos for chromothripsis tumors, cisplatin or BGB combos (AID 1671452); settings: LFS_MB_1R medulloblastoma cells, stronger effect = higher value;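 note: cells exposed for 96 hours before readout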
[15] = HTB85 osteosarcoma cell growth inhibition, synergistic combos for chromothripsis tumors, BGB or cisplatin IC20 combos (AID 1671453); settings: HTB85 osteosarcoma cells, drug combinations, stronger effect = higher value;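 note: cells exposed for 96 hours before readout; 0% = vehicle DMSO and 100% = high DMSO killing control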
[16] = measured here: combination with BGB at IC20, at 0.5 µM
[17] = measured here: combination with cisplatin at IC20, at 0.5 µM
[18] = measured here: combo with BGB at IC20, at 0.5 µM
[19] = measured here: combo with cisplatin at IC20, at 0.5 µM
[20] = measured here: inhibition with BGB combination, at 0.05 µM
[21] = measured here: inhibition with cisplatin combination, at 0.05 µM
[22] = measured here: combination with cisplatin, at 0.5 µM
[23] = measured here: combination with cisplatin, at 5 µM
[24] = measured here: BGB combination, at 0.5 µM
[25] = measured here: BGB combination, at 5 µM
[26] = measured here: cisplatin combination, at 0.5 µM
[27] = measured here: cisplatin combination, at 5 µM
[28] = BGB combination, concentration series, at 5 µM
[29] = cisplatin combination, concentration series, at 5 µM
[30] = measured here: combo with BGB IC20, at 0.5 µM
[31] = measured here: combo with cisplatin IC20, at 0.5 µM
[32] = cisplatin combination, at 0.5 µM
[33] = measured here: BGB IC40 combination 0.05 uM, at 0.05 µM
[34] = measured here: BGB IC40 combination, at 0.05 µM
[35] = measured here: with BGB IC20 combination, at 0.5 µM
[36] = measured here: with cisplatin IC20 combination, at 0.5 µM
[37] = measured here: combination with BGB IC40, at 0.05 µM

Q: What does the source list for `O=c1[nH]c(=S)[nH]c2nc(-c3ccccc3)c(-c3ccccc3)nc12`?
A: inhibition ([1]; at 0.5 µM): -39.5% (inactive); inhibition [1, 16]: -21.3%; inhibition [1, 17]: -56.3%; inhibition ([2]; at 0.5 µM): 1.96% (inactive); inhibition [2, 18]: -7.2%; inhibition [2, 19]: 15.9%; inhibition ([3]; at 0.5 µM): 8.37% (inactive); inhibition [3, 20]: 69.6%; inhibition [3, 21]: 18.6%; inhibition ([4]; at 0.5 µM): -9.62% (inactive); inhibition [4, 22]: -6.67%; inhibition [4, 23]: 4.64%; inhibition ([5]; at 0.5 µM): -2.86% (inactive); inhibition [5, 24]: -6.6%; inhibition [5, 25]: -11.7%; inhibition [5, 26]: 0.551%; inhibition [5, 27]: -30.7%; inhibition [6, 28]: 8.97%; inhibition ([6]; at 0.5 µM): 3.94% (inactive); inhibition [6, 29]: -14.9%; inhibition ([7]; at 0.5 µM): 4.94% (inactive); inhibition [7, 30]: 4.6%; inhibition [7, 31]: -1.31%; inhibition ([8]; at 0.5 µM): -2.6% (inactive); inhibition [8, 32]: -10.5%; inhibition ([8]; cisplatin combination, at 5 µM): 0.186%; inhibition [8, 33]: -24.1%; inhibition ([8]; single agent, at 5 µM): 0.55%; inhibition ([9]; at 0.5 µM): -2.13% (inactive); inhibition ([9]; cisplatin combo, at 5 µM): -6.02%; inhibition [9, 34]: -12.2%; inhibition [9, 22]: 41.9%; inhibition ([9]; single agent, at 5 µM): -34.1%; inhibition ([10]; at 0.5 µM): -17.1% (inactive); inhibition [10, 35]: -18.6%; inhibition [10, 36]: -18.2%; inhibition ([10]; single agent, at 0.05 µM): -5.63%; inhibition ([10]; single agent, at 5 µM): -50.2%

Q: Which results are given for `Cc1cn(C2CC(O)C(COP(=O)(O)OP(=O)(O)OP(=O)(O)O)O2)c(=O)[nH]c1=O` (stereo unspecified)?
A: inhibition ([11]; at 0.5 µM, stronger effect = higher value): -19.9% (inactive); inhibition ([11]; measured here: combination with BGB IC20, at 0.005 µM): -8.93%; inhibition ([11]; measured here: combination with BGB IC40, at 0.005 µM): 80.9%; inhibition [11, 37]: 0.344%; inhibition ([11]; measured here: combination with cisplatin, at 0.5 µM, stronger effect = higher value): -42.6%; inhibition ([11]; measured here: combination with cisplatin, at 5 µM, stronger effect = higher value): -12.4%; inhibition ([12]; BGB combo, at 5 µM): -9.68%; inhibition ([12]; at 0.5 µM): 4.14% (inactive); inhibition ([12]; cisplatin combo, at 5 µM): 0.577%; inhibition [12, 35]: -1.96%; inhibition [12, 36]: 7.93%; inhibition ([12]; single agent, at 5 µM): 1.73%; inhibition ([13]; BGB IC20 combo, at 0.005 µM): 10.7%; inhibition ([13]; BGB IC40 combo, at 0.005 µM): 17.3%; inhibition ([13]; BGB IC40 combo, at 0.05 µM): 24%; inhibition ([13]; at 0.5 µM): 8.18% (inactive); inhibition ([13]; cisplatin combo, at 0.05 µM): 20.3%; inhibition ([13]; cisplatin combo, at 0.5 µM): 3.65%; inhibition ([13]; cisplatin combo, at 5 µM): -24.4%; inhibition ([13]; measured here: 5 uM single agent, at 5 µM): 4.13%; inhibition ([14]; at 0.5 µM): 6.88% (inactive); inhibition [14, 37]: -1.92%; inhibition [14, 22]: 9.07%; inhibition [14, 23]: 4.13%; inhibition ([15]; at 0.5 µM): 7.15% (inactive); inhibition ([15]; measured here: with BGB IC20, at 0.5 µM): 27.1%; inhibition ([15]; measured here: with BGB IC20, at 5 µM): 13.2%; inhibition ([15]; measured here: with cisplatin IC20, at 0.5 µM): -5.05%; inhibition ([15]; measured here: with cisplatin IC20, at 5 µM): 1.73%; inhibition ([15]; single agent, at 5 µM): 10.9%; inhibition ([1]; at 0.5 µM): 6.85% (inactive); inhibition [1, 16]: -16.6%; inhibition [1, 17]: 29.2%; inhibition ([2]; at 0.5 µM): 10.7% (inactive); inhibition [2, 18]: 9.76%; inhibition [2, 19]: 8%; inhibition ([3]; at 0.5 µM): 7.19% (inactive); inhibition [3, 20]: 12.5%; inhibition [3, 21]: -3.67%; inhibition ([4]; at 0.5 µM): 0.97% (inactive); inhibition [4, 22]: 8.52%; inhibition [4, 23]: 26.6%; inhibition ([5]; at 0.5 µM): 2% (inactive); inhibition [5, 24]: -1.94%; inhibition [5, 25]: 2.66%; inhibition [5, 26]: -0.048%; inhibition [5, 27]: 5.35%; inhibition [6, 28]: 5.28%; inhibition ([6]; at 0.5 µM): 7.57% (inactive); inhibition [6, 29]: 6.92%; inhibition ([7]; at 0.5 µM): 2.58% (inactive); inhibition [7, 30]: -0.198%; inhibition [7, 31]: 3.8%; inhibition ([8]; at 0.5 µM): 6.5% (inactive); inhibition [8, 32]: 4.31%; inhibition ([8]; cisplatin combination, at 5 µM): -28.2%; inhibition [8, 33]: 23.2%; inhibition ([8]; single agent, at 5 µM): 18.9%; inhibition ([9]; at 0.5 µM): -1.71% (inactive); inhibition ([9]; cisplatin combo, at 5 µM): -2.93%; inhibition [9, 34]: 18.6%; inhibition [9, 22]: -28.7%; inhibition ([9]; single agent, at 5 µM): 2.51%; inhibition ([10]; at 0.5 µM): 12.4% (inactive); inhibition [10, 35]: 17.1%; inhibition [10, 36]: 8.61%; inhibition ([10]; single agent, at 0.05 µM): -33%; inhibition ([10]; single agent, at 5 µM): -18%
